High-throughput results: PubChem BioAssay, several laboratories
Peg3 promoter: reduces Peg3 promoter-driven luciferase expression in HeLa; HeLa PEG-Prom luciferase reporter, luminescence, overnight; inhibition, % at 20 µM; hit rate 1.7% among 360,000;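 active = inhibition of at least 50% at 20 µM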
LMP1 NFkB inh: reduces LMP1-driven NF-kappaB luciferase signal; LMP1-induced NF-kappaB luciferase reporter cells, luminescence; inhibition, % at 12.5 µM; hit rate 0.69% among 350,000; in the data active = inhibition above about 41%
Shn3 3UTR inh: inhibitors of Schnurri-3 3'UTR reporter in osteoblasts. Clone20 osteoblast Shn3 3'UTR firefly luciferase, 24 h. inhibition, % at 12.5 µM. hit rate 0.52% among 360,000. AID 588674;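 active = mean inhibition of at least 75% with every replicate also reaching 75%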
CF NFkB inh: blocks PAF-induced NF-kB reporter in cystic fibrosis cells; KKLEB NF-kB-GFP reporter, GFP fluorescence overnight; inhibition, % at 5 µM; hit rate 0.86% among 360,000;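 active = at least 50% inhibition at 5 µM, scaled per plate between neutral and stimulator controls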;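 note: PAF is a Pseudomonas aeruginosa culture filtrate used as stimulus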
KKLEB cytotox: CF airway cell cytotoxicity counter-screen; KKLEB CF airway cells viability, ATPlite luminescence, overnight; stronger effect = lower value; cells stimulated with P. aeruginosa culture filtrate; activity change (cytotoxicity), % at 5 µM; hit rate 0.36% among 360,000;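 active = corrected activity change at or below -50% at 5 µM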
HIF-2a block: HIF-2a inhibition; AID 624352; inhibition, % at 18.8 µM; 786-0 RCC cells HIF-2a reporter, luciferase luminescence, overnight; hit rate 0.72% among 360,000;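 active = inhibition of the luminescence signal of 40% or more relative to plate controls, in a single-dose primary screen at 18.75 µM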
Each line names hits and unclear results; the compound was inactive in the other large screens. Hits are enriched below; roughly 2.9% of the tested compounds scored in any of these assays.

O=C(O)c1cccc(Nc2ccnc(Nc3cccc(C(=O)O)c3)n2)c1	LMP1 NFkB inh 58
Cc1nc(Nc2nc(-c3ccccc3)cc(=O)[nH]2)nc2ccccc12	Peg3 promoter 64
CC(=O)Nc1ccc(C(=O)CCl)cc1	none
CCCCCCc1cc2cc(C(=O)Nc3cccc(OC)c3)c(=O)oc2cc1O	CF NFkB inh 66, KKLEB cytotox -63
CC(=O)N1c2ccc(S(=O)(=O)N3CCC(C(=O)Nc4cccc(C(F)(F)F)c4)CC3)cc2CC1C (centres undefined)	Shn3 3UTR inh 93 (no result: LMP1 NFkB inh)
COc1ccc(C)cc1S(=O)(=O)N(CC(=O)Nc1cc([N+](=O)[O-])ccc1C)c1ccc(C)c(C)c1	LMP1 NFkB inh 49
Cc1csc(=O)n1CCC(=O)OCc1nnc(-c2ccc(Cl)cc2)o1	none
CCN=C1SC(C(=O)Nc2ccccc2)CC(=O)N1CC (centres undefined)	none
CC(C)(C)NC(=O)NC(=O)COC(=O)C1=COCCO1	none
COc1ccc(-c2noc(CCC(=O)Nc3cccnc3)n2)cc1	none (no result: LMP1 NFkB inh)
CCOC(=O)c1c2ccc(OCC(=O)NN)cc2n2ccccc12	none
CC(=O)c1ccc(N2CCN(S(=O)(=O)c3ccc4c(c3)CC(C)N4C(C)=O)CC2)cc1 (centres undefined)	none
CCN(CC)CCNc1cc(C)nc2c1C(=O)C(=O)C=C2N1CCCCC1	Peg3 promoter 74
CNC(CC(=O)c1ccc([N+](=O)[O-])cc1)C(Cl)(Cl)Cl (centres undefined)	Peg3 promoter 101, HIF-2a block 93
C=CCn1c(=O)/c(=C/c2cc(OC)c(OC)c(OC)c2)s/c1=C(/C#N)c1nc2ccccc2n1C	KKLEB cytotox -50
CC(C)C[C@H]1CN([C@@H](Cc2ccc(O)cc2)CN2CCC[C@@H]2CN2C(=S)NC[C@@H]2Cc2ccccc2)C(=S)N1CC1CCCCCC1	none (no result: LMP1 NFkB inh)
COc1ccc2c(C)cc(SCC(=O)Nc3ccc(Cl)cn3)nc2c1	CF NFkB inh 52, KKLEB cytotox -52
Cc1ccc(NS(=O)(=O)c2ccc(Cl)c(C(=O)Nc3ccccc3-c3nc4ccccc4[nH]3)c2)cc1C	CF NFkB inh 56
O=C(N=Nc1c(O)[nH]c2ccc(Br)cc12)c1cc(-c2cccs2)nc2ccccc12	Peg3 promoter 60
CCOc1cc(C(=O)O/N=C(\N)c2ccccn2)cc(OCC)c1OCC	Peg3 promoter 84
COc1ccc(/C=C2\SC(=S)N(CCCC(=O)N3CCN(C)CC3)C2=O)cc1	HIF-2a block 45
Cc1nc(Nc2ccc3c(c2)OCCO3)c2oc3ccccc3c2n1	none
CCOc1ccccc1Nc1cc(C)nc2ccccc12	Shn3 3UTR inh 92.0
Cc1cc(NC(=O)Cn2cc([N+](=O)[O-])cn2)no1	none
CCOc1cccc(-c2c(C(=O)N/N=C/c3ccsc3)nnn2-c2nonc2N)c1	none
S=C(Nc1cccnc1)Nc1cccc2cnccc12	none
CCOc1ccccc1NC(=O)C(=O)N/N=C/c1cc(Br)ccc1O	Peg3 promoter 53, Shn3 3UTR inh 91
O=C(/C(=C/O)N=Nc1ccccc1)c1ccc(Cl)cc1	CF NFkB inh 63
CCSC1=C(C#N)C2(CCCCC2)C(C#N)C(=O)N1 (centres undefined)	Peg3 promoter 54.5
C#CCn1c(=O)c2c(ncn2C)n(C)c1=O	LMP1 NFkB inh 44
CCCCCCNC(=O)c1cn(CC)c2cc(N3CCN(C)CC3)c(F)cc2c1=O	Peg3 promoter 54
CCC(c1nc2ccccc2[nH]1)n1c(-c2ccnc(Cl)c2)nc2ccccc21 (centres undefined)	none (no result: Peg3 promoter, LMP1 NFkB inh, Shn3 3UTR inh, CF NFkB inh, KKLEB cytotox)
COc1ccc(C=C(C(=O)c2ccccc2)C(=O)c2ccccc2)cc1	none (no result: LMP1 NFkB inh)
